Data as given in PubChem BioAssay AID1159580 (chemical genetic matrix, 2015).
Out of some 5,500 compounds screened, about 2,000 (36%) were called active. About 18% were inconclusive and are not listed. Rule as the data show it: active = normalized growth mostly below about 0.91 (no sharp cut-off); inconclusive = no clear call, values can overlap the other calls; inactive = mostly above about 0.92. Some of the results follow.

Assay: chemical genetic growth profiling, strain panel (AID 1159580);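 also: tested at 20 µM; growth read once vehicle control cultures reached saturation at 30 °C; 1 = growth at the plate median or of vehicle wells; lower values mean less growth of the strain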
Conditions: growth OD
[1] = S. cerevisiae deletion strains, locus YAL013W, strain DEP1, stronger effect = lower value
[2] = S. cerevisiae deletion strains, locus YGR078C, strain PAC10, stronger effect = lower value
[3] = S. cerevisiae deletion strains, locus YMR263W, strain SAP30, stronger effect = lower value
[4] = S. cerevisiae deletion strains, locus YNL322C, strain KRE1, stronger effect = lower value
[5] = S. cerevisiae deletion strains, locus YPL055C, strain LGE1, stronger effect = lower value
[6] = S. cerevisiae deletion strains, locus YPL241C, strain CIN2, stronger effect = lower value
[7] = S. cerevisiae deletion strains, locus YHR030C, strain SLT2, stronger effect = lower value

Measured: normalized growth

O=C(O)[C@@H]1C[C@@H](C(=O)O)N1
inactive: [1] 1.02 | S. cerevisiae deletion strains, locus YAL040C, strain CLN3, stronger effect = lower value 1.08 | S. cerevisiae deletion strains, locus YCL061C, strain MRC1 (second series), stronger effect = lower value 1 | S. cerevisiae deletion strains, locus YER002W, strain NOP16, stronger effect = lower value 1 | [2] 1.01 | S. cerevisiae deletion strains, locus YGR229C, strain SMI1, stronger effect = lower value 0.986 | [3] 0.997 | S. cerevisiae deletion strains, locus YNL175C, strain NOP13, stronger effect = lower value 1 | S. cerevisiae deletion strains, locus YNL197C, strain WHI3, stronger effect = lower value 1.02 | S. cerevisiae deletion strains, locus YNL224C, strain SQS1, stronger effect = lower value 0.978 | [4] 0.986 | S. cerevisiae deletion strains, locus YOR083W, strain WHI5 (second series), stronger effect = lower value 1.03 | [5] 1.02 | [6] 0.992

CSc1sc(C#N)c2c1C(O)CCC2 (configuration not stated)
inactive: [1] 0.988 | S. cerevisiae deletion strains, locus YBR229C, strain ROT2, stronger effect = lower value 0.973 | S. cerevisiae deletion strains, locus YDL101C, strain DUN1, stronger effect = lower value 0.977 | S. cerevisiae deletion strains, locus YDR150W, strain NUM1, stronger effect = lower value 0.948 | S. cerevisiae deletion strains, locus YEL061C, strain CIN8, stronger effect = lower value 0.993 | [2] 0.983 | [7] 0.931 | S. cerevisiae deletion strains, locus YHR087W, strain rtc3, stronger effect = lower value 0.968 | S. cerevisiae deletion strains, locus YJR043C, strain POL32, stronger effect = lower value 0.961 | S. cerevisiae deletion strains, locus YJR075W, strain HOC1, stronger effect = lower value 0.96 | S. cerevisiae deletion strains, locus YKL190W, strain CNB1, stronger effect = lower value 0.992 | S. cerevisiae deletion strains, locus YLR039C, strain RIC1, stronger effect = lower value 1.01 | S. cerevisiae deletion strains, locus YLR058C, strain SHM2 (second series), stronger effect = lower value 0.982 | S. cerevisiae deletion strains, locus YLR085C, strain ARP6, stronger effect = lower value 1.03 | S. cerevisiae deletion strains, locus YLR262C, strain YPT6, stronger effect = lower value 1.01 | S. cerevisiae deletion strains, locus YML094W, strain GIM5, stronger effect = lower value 1 | S. cerevisiae deletion strains, locus YMR219W, strain ESC1, stronger effect = lower value 0.985 | [3] 0.95 | S. cerevisiae deletion strains, locus YNL128W, strain TEP1, stronger effect = lower value 0.975 | S. cerevisiae deletion strains, locus YNL153C, strain GIM3, stronger effect = lower value 0.976 | S. cerevisiae deletion strains, locus YNL298W, strain CLA4 (second series), stronger effect = lower value 0.964 | [4] 1 | S. cerevisiae deletion strains, locus YNR030W, strain Alg12, stronger effect = lower value 0.974 | S. cerevisiae deletion strains, locus YOL006C, strain TOP1, stronger effect = lower value 0.959 | [5] 0.902 | [6] 0.982 | S. cerevisiae deletion strains, locus YPR135W, strain CTF4, stronger effect = lower value 0.94 | S. cerevisiae strains, strain wild type, stronger effect = lower value 0.984

CC(C)(C)NC[C@H](O)c1ccc(O)c(CO)c1
inactive: S. cerevisiae deletion strains, locus YAL021C, strain ccr4, stronger effect = lower value 1.02 | S. cerevisiae deletion strains, locus YAL026C, strain drs2, stronger effect = lower value 1.03 | S. cerevisiae deletion strains, locus YAL030W, strain snc1, stronger effect = lower value 1.02 | S. cerevisiae deletion strains, locus YBL061C, strain skt5, stronger effect = lower value 1.01 | S. cerevisiae deletion strains, locus YBR009C, strain hhf1, stronger effect = lower value 1.03 | S. cerevisiae deletion strains, locus YBR023C, strain chs3, stronger effect = lower value 1.02 | S. cerevisiae deletion strains, locus YBR171W, strain sec66, stronger effect = lower value 1.04 | S. cerevisiae deletion strains, locus YBR231C, strain swc5, stronger effect = lower value 1.03 | S. cerevisiae deletion strains, locus YBR279W, strain paf1, stronger effect = lower value 1.02 | S. cerevisiae deletion strains, locus YCL011C, strain gbp2, stronger effect = lower value 1.02 | S. cerevisiae deletion strains, locus YCL016C, strain dcc1, stronger effect = lower value 1.02 | S. cerevisiae deletion strains, locus YCL061C, strain MRC1, stronger effect = lower value 1.01 | S. cerevisiae deletion strains, locus YCL069W, strain vba3, stronger effect = lower value 1.02 | S. cerevisiae deletion strains, locus YCR088W, strain abp1, stronger effect = lower value 1.02 | S. cerevisiae deletion strains, locus YDL005C, strain med2, stronger effect = lower value 1.02 | S. cerevisiae deletion strains, locus YDL040C, strain nat1, stronger effect = lower value 1.02 | S. cerevisiae deletion strains, locus YDR001C, strain nth1, stronger effect = lower value 1.01 | S. cerevisiae deletion strains, locus YDR069C, strain doa4, stronger effect = lower value 1.04 | S. cerevisiae deletion strains, locus YDR137W, strain rgp1, stronger effect = lower value 1.06 | S. cerevisiae deletion strains, locus YDR159W, strain sac3, stronger effect = lower value 1.04 | S. cerevisiae deletion strains, locus YDR195W, strain ref2 1.02 | S. cerevisiae deletion strains, locus YDR297W, strain sur2, stronger effect = lower value 1.05 | S. cerevisiae deletion strains, locus YDR334W, strain swr1, stronger effect = lower value 1.02 | S. cerevisiae deletion strains, locus YDR335W, strain msn5, stronger effect = lower value 1.01 | S. cerevisiae deletion strains, locus YDR392W, strain spt3, stronger effect = lower value 0.992 | S. cerevisiae deletion strains, locus YEL003W, strain gim4, stronger effect = lower value 1.01 | S. cerevisiae deletion strains, locus YEL037C, strain rad23, stronger effect = lower value 1 | S. cerevisiae deletion strains, locus YEL061C, strain CIN8 (second series), stronger effect = lower value 1.01 | S. cerevisiae deletion strains, locus YER015W, strain faa2, stronger effect = lower value 1.02 | S. cerevisiae deletion strains, locus YER016W, strain bim1, stronger effect = lower value 1.03 | S. cerevisiae deletion strains, locus YER111C, strain swi4, stronger effect = lower value 1.02 | S. cerevisiae deletion strains, locus YER155C, strain BEM2 (second series), stronger effect = lower value 1.03 | S. cerevisiae deletion strains, locus YFR010W, strain ubp6, stronger effect = lower value 1.02 | S. cerevisiae deletion strains, locus YGL167C, strain pmr1, stronger effect = lower value 1.01 | S. cerevisiae deletion strains, locus YGL173C, strain kem1, stronger effect = lower value 1.03 | S. cerevisiae deletion strains, locus YGL227W, strain vid30, stronger effect = lower value 1.01 | S. cerevisiae deletion strains, locus YGL240W, strain doc1, stronger effect = lower value 1.02 | S. cerevisiae deletion strains, locus YGL253W, strain hxk2, stronger effect = lower value 1.01 | S. cerevisiae deletion strains, locus YHR013C, strain ard1, stronger effect = lower value 1.04 | S. cerevisiae deletion strains, locus YHR027C, strain rpn1, stronger effect = lower value 1.02 | [7] 0.999 | S. cerevisiae deletion strains, locus YHR079C, strain IRE1, stronger effect = lower value 0.97 | S. cerevisiae deletion strains, locus YHR142W, strain chs7, stronger effect = lower value 1.01 | S. cerevisiae deletion strains, locus YJL092W, strain hpr5, stronger effect = lower value 1.02 | S. cerevisiae deletion strains, locus YJL095W, strain BCK1 (second series), stronger effect = lower value 1.01 | S. cerevisiae deletion strains, locus YJL095W, strain BCK1, stronger effect = lower value 0.966 | S. cerevisiae deletion strains, locus YJL115W, strain asf1, stronger effect = lower value 1.02 | S. cerevisiae deletion strains, locus YJL129C, strain trk1, stronger effect = lower value 1.03 | S. cerevisiae deletion strains, locus YJL154C, strain vps35, stronger effect = lower value 1.02 | S. cerevisiae deletion strains, locus YJL164C, strain tpk1, stronger effect = lower value 1.02 | S. cerevisiae deletion strains, locus YJL166W, strain qcr8, stronger effect = lower value 1.02 | S. cerevisiae deletion strains, locus YJL187C, strain SWE1, stronger effect = lower value 1.02 | S. cerevisiae deletion strains, locus YJR066W, strain TOR1, stronger effect = lower value 0.955 | S. cerevisiae deletion strains, locus YKL160W, strain elf1, stronger effect = lower value 1.02 | S. cerevisiae deletion strains, locus YKR026C, strain gcn3, stronger effect = lower value 1.01 | S. cerevisiae deletion strains, locus YKR091W, strain srl3, stronger effect = lower value 1.02 | S. cerevisiae deletion strains, locus YLL001W, strain dnm1, stronger effect = lower value 1.03 | S. cerevisiae deletion strains, locus YLL026W, stronger effect = lower value 1.03 | S. cerevisiae deletion strains, locus YLL041C, strain sdh2, stronger effect = lower value 1.02 | S. cerevisiae deletion strains, locus YLR027C, strain aat2, stronger effect = lower value 1.02 | S. cerevisiae deletion strains, locus YLR113W, strain HOG1, stronger effect = lower value 0.976 | S. cerevisiae deletion strains, locus YLR221C, strain rsa3, stronger effect = lower value 1.02 | S. cerevisiae deletion strains, locus YLR258W, strain gsy2, stronger effect = lower value 1.03 | S. cerevisiae deletion strains, locus YLR262C, strain YPT6 (second series), stronger effect = lower value 1.03 | S. cerevisiae deletion strains, locus YLR320W, strain mms22, stronger effect = lower value 1.02 | S. cerevisiae deletion strains, locus YLR342W, strain FKS1, stronger effect = lower value 1.03 | S. cerevisiae deletion strains, locus YLR357W, strain rsc2, stronger effect = lower value 1.06 | S. cerevisiae deletion strains, locus YLR370C, strain arc18, stronger effect = lower value 1.02 | S. cerevisiae deletion strains, locus YLR384C, strain iki3, stronger effect = lower value 1.02 | S. cerevisiae deletion strains, locus YML120C, strain ndi1, stronger effect = lower value 1.01 | S. cerevisiae deletion strains, locus YMR058W, strain fet3, stronger effect = lower value 1.02 | S. cerevisiae deletion strains, locus YMR125W, strain sto1, stronger effect = lower value 1.03 | S. cerevisiae deletion strains, locus YMR129W, stronger effect = lower value 1 | S. cerevisiae deletion strains, locus YMR205C, strain PFK2, stronger effect = lower value 1.02 | S. cerevisiae deletion strains, locus YMR231W, strain pep5, stronger effect = lower value 1.03 | S. cerevisiae deletion strains, locus YNL071W, strain lat1, stronger effect = lower value 1.02 | S. cerevisiae deletion strains, locus YNL183C, strain NPR1, stronger effect = lower value 0.912 | S. cerevisiae deletion strains, locus YNL209W, strain ssb2, stronger effect = lower value 1.02 | S. cerevisiae deletion strains, locus YNL248C, strain rpa49, stronger effect = lower value 1.01 | S. cerevisiae deletion strains, locus YNL322C, strain KRE1 (second series), stronger effect = lower value 1.01 | S. cerevisiae deletion strains, locus YNR049C, strain mso1, stronger effect = lower value 1.02 | S. cerevisiae deletion strains, locus YOR001W, strain rrp6, stronger effect = lower value 1.02 | S. cerevisiae deletion strains, locus YOR070C, strain gyp1, stronger effect = lower value 1.01 | S. cerevisiae deletion strains, locus YOR080W, strain dia2, stronger effect = lower value 1.02 | S. cerevisiae deletion strains, locus YOR083W, strain WHI5, stronger effect = lower value 1.01 | S. cerevisiae deletion strains, locus YOR106W, strain vam3, stronger effect = lower value 1.02 | S. cerevisiae deletion strains, locus YOR231W, strain MKK1, stronger effect = lower value 0.973 | S. cerevisiae deletion strains, locus YOR265W, strain rbl2, stronger effect = lower value 1.01 | S. cerevisiae deletion strains, locus YOR270C, strain vph1, stronger effect = lower value 1.07 | S. cerevisiae deletion strains, locus YOR290C, strain snf2, stronger effect = lower value 1.03 | S. cerevisiae deletion strains, locus YPL051W, strain arl3, stronger effect = lower value 1.02 | S. cerevisiae deletion strains, locus YPL078C, strain atp4, stronger effect = lower value 1.02 | S. cerevisiae deletion strains, locus YPL106C, strain sse1, stronger effect = lower value 1.03 | S. cerevisiae deletion strains, locus YPL240C, strain hsp82, stronger effect = lower value 1.02 | S. cerevisiae deletion strains, locus YPL256C, strain CLN2, stronger effect = lower value 0.971
